From PubChem
Shown is part of a subset that was picked to be rich in hits.
ROC1-CUL1 inh – blocks human RBX1-Cullin-1 di-ubiquitin formation | AID 1347404 | inhibition, % at 10 µM | P62877+Q13616 | 140,000 compounds, 0.6% hits | in vitro K48 di-Ub FRET, acceptor:donor ratio, 45 min; in the data active = inhibition above about 25%
Starred values were filed as active, the others as inactive.

SMILES	ROC1-CUL1 inh
Cc1cc(C)nc(CNCc2cccc(OCC(O)CN3CCOCC3)c2)n1 (configuration not stated)	-4
CCC(=O)N[C@@H]1c2ccccc2C2(CCN(C(=O)c3cccc(Cl)c3F)CC2)[C@H]1OCCOC	-3
Cc1cc(C)n(CC(O)(c2ccccc2)c2ccccc2)n1	3
N#C/C(=C/C(=O)c1ccccc1)c1ccc([N+](=O)[O-])o1	85*
COc1cc(NC(=O)CC(C)S(=O)(=O)c2cc3c4c(c2)CCN4C(=O)CC3)cc(OC)c1 (configuration not stated)	-3
Cc1ccc(C(=O)c2ccc(NC(=O)c3snnc3C)cc2)cc1	-2
COc1cccc(C(=O)Oc2c(Sc3ccc(C)cc3)c(C)nn2C(C)(C)C)c1OC	-3
CCOc1ccccc1C(c1c(C)[nH]n(-c2ccccc2)c1=O)c1c(C)[nH]n(-c2ccccc2)c1=O	46*
O=C(C(=O)N1CCOC(Cc2cccc(C(F)(F)F)c2)C1)c1ccccc1 (configuration not stated)	4
COc1ccc2nc3cc(Cl)ccc3c(Nc3ccc(-c4ccc(N)cc4)cc3)c2c1	0
Cc1nnc(N2C(=O)C(=O)C(C(=O)c3cc4ccccc4o3)C2c2ccc(Cl)c(Cl)c2)s1 (configuration not stated)	-9
O=C1NCCN(Cc2ccccn2)C1CC(=O)N1CCC(c2ccccc2)CC1 (configuration not stated)	-7
COC1(OC)C(C#N)C(c2ccco2)C1(OC)OC (configuration not stated)	-7
Cc1ccc(Cn2c(C)c3cnn(CC(=O)N4CCN(c5ccc(F)cc5)CC4)c(=O)c3c2C)cc1	6
Cc1ccc([C@H]2Nc3ccc(S(=O)(=O)Nc4cccc(Cl)c4C)cc3[C@H]3C=CC[C@H]32)cc1	3
O=C1C2C3C=CC(O3)C2C(=O)N1n1cnnc1 (configuration not stated)	11
CCc1ccccc1-n1c(C)cc(/C=C2\C(=O)NC(=O)N(c3cccc(C)c3)C2=O)c1C	7
Cc1cccc(N2CCN(C(=O)c3cn(C4CCCCC4)c(=O)c4c3c3ccccc3n4C)CC2)c1C	-5
CC1=NN(c2ccccc2)C(=O)/C1=C/c1cc(C)n(-c2cccc(C(F)(F)F)c2)c1C	3
COc1ccc(S(=O)(=O)Nc2ccc(S(=O)(=O)N3CCCC3)cc2)cc1OC	1
COc1ccc(CCNC(=O)CCCCCn2c(=O)[nH]c3cc(OC)c(OC)cc3c2=O)cc1OC	-4
Cc1ccc(C(=O)c2coc3ccc(O)c(Cl)c23)cc1	0
Cc1nc(SCCN2CCOCC2)cc(-c2ccccc2)n1	-3
N=C1/C(=C/c2cccc(OC(=O)c3ccc(F)cc3)c2)C(=O)N=C2SC(c3cccs3)=NN12	28*
CC(C)c1nn2c(N)c(C=C3C=C(Br)C=CC3=O)c(=O)nc2s1	2
SMILES	ROC1-CUL1 inh
O=C1NC(=S)N(c2cccc(F)c2)C(=O)/C1=C/c1ccc(N2CCCC2)o1	26*
CC1(C)CC(CCNC(=O)Cc2ccccc2)(Cc2ccccc2)CCO1 (configuration not stated)	2
C=CCNS(=O)(=O)c1ccc(C(=O)N2CCc3ccccc32)cc1	-7
CCOC(=O)C1=C(C)N=c2s/c(=C\c3ccc(Cl)cc3)c(=O)n2C1c1ccc(C(C)C)cc1 (configuration not stated)	5
Oc1ccc(NCc2ccc(Br)cc2)cc1	76*
COc1cc(/C=C2\SC(=Nc3cc(C)cc(C)c3)NC2=O)cc(Br)c1O	8
CCc1c(C(=O)N2CCC(Cn3cc(CO)nn3)CC2)csc1C	7
CCOC(=O)c1c(C)sc(-c2c(-c3cccc(Cl)c3)[nH]c3c2c(=O)n(C)c(=O)n3C)c1O	45*
CCCc1cc(C(=O)NC2CCN(CCC)CC2)cs1	6
COc1ccc(CNc2nc3c(-c4cccc(F)c4)nnn3c3ccccc23)cc1	2
CCCCS(=O)(=O)Nc1ccc(C(C)CC)cc1 (configuration not stated)	2
CC(O)c1cccc(NC(=O)c2ccco2)c1 (configuration not stated)	2
O=S(=O)(CNC(=S)c1ccccc1)c1ccccc1	35*
CN1C(=O)c2ccc(N3C(=O)c4ccc([N+](=O)[O-])cc4C3=O)cc2C1=O	-1
CCCOC(=O)c1c(NC(=O)CCC(=O)O)sc2c1CCCCCCCCCC2	7
COc1cc(/C=C2\C(=O)NN(c3ccccc3)C2=O)cc(OC)c1OC	-2
O=C1C(=O)N(c2nnc(SCc3ccccc3F)s2)C(c2ccc(Cl)cc2)C1C(=O)c1cc2ccccc2o1 (configuration not stated)	-2
Cc1ccc(N2C(=O)/C(=C/c3cc(C)n(-c4cccc(C(=O)O)c4)c3C)C(=O)N(C)C2=S)cc1	34*
CN=C1CC=CC=C(C(=O)/C=C/c2ccc(C)cc2C)C1=O	103*
Cc1cc(/C=C2\SC(=Nc3ccc(Cl)cc3)NC2=O)c(C)n1-c1cc(C(=O)O)cc(C(=O)O)c1	100*
Nc1cnc(Br)cc1Br	9
CCOC(=O)CN1C(=O)S/C(=C/c2cc(C(C)C)c(OC)cc2C)C1=O	9
CC[n+]1cc(Cl)nc(-c2ccccc2)c1-c1ccccc1	39*
CCOc1ccc(N=C2NC(=O)/C(=C/c3cc(Br)c(OC)c(OC)c3)S2)cc1	9
CCOc1ccc(OCC)c(N2C(=O)NC(=O)/C(=C\c3cccs3)C2=O)c1	-7
SMILES	ROC1-CUL1 inh
Nc1c(C(=O)Nc2ccccc2F)sc2nc3c(cc12)CCCCC3	2
COc1ccc(-c2cc(-c3ccccc3)c3c(N)c(C(=O)Nc4ccc(C)c(Cl)c4)sc3n2)cc1	-7
COC(=O)C1C(=O)c2ccccc2N=C1SCC(=O)Nc1cc(C)cc(C)c1 (configuration not stated)	3
COc1cccc(-c2nn(-c3ccccc3)cc2CN2CCCC(OC)C2)c1 (configuration not stated)	7
CC(C)C1=NN2C(=N)/C(=C/c3ccc(-c4cc(Cl)cc(Cl)c4)o3)C(=O)N=C2S1	-1
CCOc1ccc(NC(=S)NCCO)cc1	11
CCCN1CCC(NC(=O)C(C)Oc2cccc(Br)c2)CC1 (configuration not stated)	9
O=C(Oc1ccccc1N1C(=O)C2C3CCC(C3)C2C1=O)c1ccccc1 (configuration not stated)	1
COc1ccc(C(=O)c2cc(C)ccc2OC)cc1	-1
COc1cc(/C=C2\C(=O)NN(c3ccccc3)C2=O)cc(I)c1OCc1ccc(Cl)c(Cl)c1	12
CCCCNC(=O)[C@H]1C[C@@](C)(C(=O)OC)N(C)[C@H]1c1ccccc1Cl	-3
Fc1ccc(-c2nnc3sc(/C=C/c4ccco4)nn23)cc1	95*
O=c1/c(=C\c2ccco2)sc2n1C(c1cccs1)C1=C(N=2)c2ccccc2CC1 (configuration not stated)	28*
CCOC(=O)c1c(C)sc(-c2c(-c3ccc4c(c3)OCCO4)[nH]c3c2c(=O)n(C)c(=O)n3C)c1O	33*
CCc1csc(CNC(=O)c2ccc(NCC3CCCCN3C)nc2)n1 (configuration not stated)	1
CCN=C1CC=CC=C(C(=O)/C=C/c2ccc(Br)cc2)C1=O	86*
Cc1cccc(-n2c(SCC(=O)Nc3ccc(F)c(Cl)c3)nc3sc4c(c3c2=O)CCCC4)c1	-4
O=S(=O)(NCc1ccc2c(c1)OCO2)c1cccc(F)c1	3
Cc1c(N=Cc2cc3c(cc2[N+](=O)[O-])OCO3)cccc1[N+](=O)[O-]	91*
O=C(c1cc(CCc2ccccc2)no1)N1CCCC(c2ccccc2)C1 (configuration not stated)	-1
CCOc1cc(C2C(C(=O)c3cc4ccccc4o3)C(=O)C(=O)N2Cc2ccco2)ccc1O (configuration not stated)	3
O=C1c2ccccc2NC(c2cccc(OCc3ccc(Cl)cc3Cl)c2)N1c1ccc(F)cc1 (configuration not stated)	-1
